High-throughput results: PubChem BioAssay, several laboratories
In the library only some 2.3% were active in any assay of this set; here they are far more common.
HTR1E agonist = 5-HT1E (human) receptor agonism; CHO 5-HT1E Ga15 NFAT-bla reporter, FRET; 0% DMSO wells, 100% control agonist wells; AID 574; hit rate 0.69% among 65,000; P28566; activation, % at 6 µM;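 active means activation above a set limit, the screen-wide mean activation plus 3 SD, cut at about 8.5% in these data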;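 further: 100% = positive control agonist at 1 µM giving full maximal response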
Target sequence (P28566 whole entry, looked up): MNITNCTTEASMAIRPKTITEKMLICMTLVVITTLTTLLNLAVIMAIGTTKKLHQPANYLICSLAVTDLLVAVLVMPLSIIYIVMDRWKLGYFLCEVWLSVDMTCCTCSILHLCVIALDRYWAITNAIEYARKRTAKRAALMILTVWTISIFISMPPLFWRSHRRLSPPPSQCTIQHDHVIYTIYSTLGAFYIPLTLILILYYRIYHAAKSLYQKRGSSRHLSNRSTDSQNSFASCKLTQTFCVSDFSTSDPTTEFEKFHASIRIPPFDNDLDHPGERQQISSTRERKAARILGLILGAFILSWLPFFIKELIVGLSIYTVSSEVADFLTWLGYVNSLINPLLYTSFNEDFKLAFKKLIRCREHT
5HT1E antag = antagonists of human 5-HT1E serotonin receptor; inhibition, % at 6 µM; CHO 5-HT1E Ga15 NFAT-bla reporter, FRET, antagonist; AID 571; P28566; hit rate 0.99% among 65,000;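 active means inhibition above a set limit, the mean inhibition across every tested compound plus 3 SD, cut at about 29% in these data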;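 further: signal is the 460 over 535 nm emission ratio of beta-lactamase substrate; 0% = agonist plus DMSO wells and 100% = wells without agonist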
HTR1A agonist = 5-HT1a (human) receptor agonism. P08908. CHO 5-HT1a Ga15 NFAT-bla reporter, FRET ratio; 0% basal, 100% maximal reference agonist. activation, % at 10 µM. hit rate 0.56% among 65,000;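 active means activation above the screen-wide mean activation plus 3 SD, cut at about 19% in these data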;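 further: 0% = DMSO wells and 100% = 5-CT at EC100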
Htt clearance = mutant huntingtin protein clearance; HeLa Exon1htt(103Q)mCFP, aggregate imaging; zero = plate's median compound well; inhibition, % at 1.5 µM; hit rate 0.42% among 47,000;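 active means inhibition of aggregate fluorescence above about 70%, also judged a hit by eye on the cell image, limit read from the data, passing the limit was not always enough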;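 further: cells exposed to compound for three days before fixation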
5-HT1A blocker = 5-HT1a (human) receptor antagonism | CHO 5-HT1a Ga15 NFAT-bla reporter, antagonist mode | P08908 | inhibition, % at 10 µM | hit rate 0.68% among 62,000;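 active means inhibition above the mean of all tested compounds plus 3 SD, cut at about 43% in these data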;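 further: receptor stimulated by 5-CT agonist at 100 nM near EC80; beta-lactamase reporter measured by ratiometric fluorescence of a cleavable substrate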
Numbers without * were called inactive; . = not tested or not shown.

SMILES	HTR1E agonist	5HT1E antag	HTR1A agonist	Htt clearance	5-HT1A blocker
Cc1ccc(OCCn2c(C)c(/C=N/n3cnnc3)c3ccccc32)cc1	0.2	44.3*	0.9	.	1.3
CC1=CC(C)(C)Nc2ccc(OC(=O)CN3C(=O)CCC3=O)cc21	3.0	18.7	14.1	.	21.3
Cn1c(C(=O)NCCCN2CCN(c3ccccc3F)CC2)cc2c(=O)[nH]c3ccccc3c21	24.6*	4.3	17.5	.	74.8*
c1ccc2oc(SCc3cn4ccsc4n3)nc2c1	0.9	0.2	-0.6	.	-1.8
COc1ccccc1Cn1c2nc3ccccc3nc2c2c(=O)n(CC(C)C)cnc21	-0.4	1.9	0.4	.	.
CN(C)S(=O)(=O)c1ccc(C(=O)OCC(=O)c2ccc(OC(F)F)cc2OC(F)F)cc1	-0.5	0.8	0.8	50.4	-1.2
CC(C)C1N(c2ccccc2)C(N)=C(C#N)C1(C#N)C#N (stereo unspecified)	0.3	33.3*	2.4	-20.3	-6.3
Brc1ccc(C2=Nn3c(nnc3-c3n[nH]c4c3CCC4)SC2)cc1	-0.3	57.1*	-1.1	.	29.6
CC(C)OC(=O)N(C)c1ccc(C(O)(C(F)(F)F)C(F)(F)F)cc1	.	.	.	75.7*	.
Cc1ccc(-n2c(=O)c(C#N)cc3c(=O)n4ccccc4nc32)cc1	7.8	-5.9	30.0*	.	-25.2
CC1(C)CC(=O)c2cc(OCC(=O)NCc3cccnc3)ccc2O1	0.4	0.3	-0.3	-49.9	-4.7
COc1ccc(-c2noc(-c3ccccc3C(=O)Nc3cccc(OC)c3)n2)cc1	-0.8	-6.5	0.3	21.7	37.2
COCCCNC(=O)CN(c1cccc(Cl)c1)S(C)(=O)=O	-0.5	-7.2	-1.2	.	-1.0
CCOC(=O)c1c(C)nc(-c2ccccc2)nc1NC(=O)CC	68.3*	-6.8	-0.5	.	17.1
COc1ccc(N2Nc3n[nH]c(N)c3N2)cc1	.	.	.	42.4	.
CC1Cc2cc(/C(O)=C3\C(=O)C(=O)N(CCN(C)C)C3c3ccccc3F)ccc2O1 (stereo unspecified)	-0.3	3.8	0.4	80.4*	-2.8
CCOC(=O)c1c(C)sc(Sc2ccc(Cl)cc2[N+](=O)[O-])c1OC	.	.	.	-1.3	.
CN(CCCNC(=O)C1CCC(=O)N1Cc1ccccc1Cl)c1ccccc1 (stereo unspecified)	.	.	.	-36.0	.
COC(=O)c1ccc(C2CC(=O)Nc3cc(OC)c(OC)c(OC)c32)cc1 (stereo unspecified)	0.3	-5.6	0.3	.	-0.3
CCOc1ccc(-n2nc(C(=O)N3CCOCC3)c3ccccc3c2=O)cc1	-0.1	-4.2	-5.4	.	7.2
Cc1nnc(SCC(=O)N2c3ccccc3Sc3ccccc32)n1N	0.0	-7.0	-2.8	29.6	4.0
CCc1c(C(=O)Nc2ccncc2)csc1C	-0.3	-3.6	-0.7	-56.2	-3.3
COC(=O)C1=C(N)Oc2cc(C)n(CCN3CCOCC3)c(=O)c2C1c1cccnc1 (stereo unspecified)	0.1	1.7	8.2	-12.8	15.9
c1ccc(-c2oc3ncnc(NCCCn4ccnc4)c3c2-c2ccccc2)cc1	-0.6	28.8*	2.8	-38.4	62.6*
CCCn1c(SCC(=O)N2CCCc3ccccc32)nnc1-c1ccccn1	-1.0	-5.5	-2.9	.	9.0
SMILES	HTR1E agonist	5HT1E antag	HTR1A agonist	Htt clearance	5-HT1A blocker
CC(=O)Nc1sc(C)c(C)c1C(=O)OC1CCOC1=O (stereo unspecified)	0.6	-5.4	-1.2	.	-16.9
CN(C(=O)c1cnccn1)c1nnc(-c2cccnc2)s1	-0.6	1.6	-3.1	.	0.4
CCn1c(CCC(=O)Nc2nc3c(s2)CCCC3)nc2cc(S(=O)(=O)N(C)C)ccc21	0.5	-3.6	-3.9	-62.0	12.8
CC1=CCC(Cc2nc3ccccc3o2)C1(C)C (stereo unspecified)	0.3	-2.1	-0.4	76.9*	-20.5
Cc1ccc(C)c2[nH]c(=O)c(CN(CC3CCCO3)C(=O)NC3CCCCC3)cc12 (stereo unspecified)	-0.6	-18.1	-2.8	.	-5.8
CCN(CCCNC(=O)COc1cc(=O)n(C)c2ccccc12)c1cccc(C)c1	23.9*	-12.5	0.4	-48.6	0.8
COC(=O)c1[nH]c2cccc(Cl)c2c1NC(=O)CN(C)C1CCCCC1	-0.3	9.7	-3.0	33.9	19.2
N#Cc1cnn(-c2ccccc2)c1N	0.0	-0.4	0.2	2.1	5.8
COc1cccc(CNC(=O)Cn2cccc2)c1	23.8*	-7.8	-2.1	5.3	-2.5
Cc1ccccc1C(=O)Nc1cccc(NC(=O)Cn2cnc3c(=O)n(C)c(=O)n(C)c32)c1	-0.3	0.7	-1.2	.	-1.0
Cc1ccnc(NC(=O)CCCOc2cc(=O)n(C)c3ccccc23)c1	-0.9	19.6	0.0	-71.3	65.7*
CC(C)(C)NCC(O)COc1ccccc1C(C)(C)C (stereo unspecified)	0.4	4.6	-1.7	.	80.1*
COc1ccc(CC(=O)Nc2cccc(-c3nnc(-c4ccco4)o3)c2)cc1	1.2	-18.0	0.7	7.3	.
CCn1c(CNc2ccccc2Cl)nnc1SCC(=O)NCc1ccccc1	1.0	-8.3	-1.3	.	6.3
CN(C)S(=O)(=O)c1ccc(C(=O)OCn2nnc3ccccc3c2=O)cc1	.	.	.	61.8	.
O=S(=O)(CCSc1nc2ccccc2o1)c1nc2ccccc2s1	-1.0	21.9	-3.6	.	47.3*
CCOC(=O)c1oc2ccccc2c1NC(=O)c1cc(OC)cc(OC)c1	111.9*	15.1	-3.6	6.9	19.6
CN1CCCC(OC(=O)c2cc(Cl)ccc2Cl)C1 (stereo unspecified)	13.4*	0.7	1.0	.	-2.7
CC1(C)CC(=O)c2cc(OCC(=O)NCCCN3CCN(c4ccccc4F)CC3)ccc2O1	9.6*	4.9	5.3	8.1	27.7
CC1=CC(C)(C)Nc2ccc(OC(=O)c3ccco3)cc21	1.7	50.6*	24.6*	.	40.8
O=c1c2ccccc2nc(SCc2cn3ccsc3n2)n1-c1ccccc1F	0.0	43.0*	9.5	29.3	11.7
CCn1c(CNC(=O)c2ccco2)nnc1SCC(=O)Nc1cc(C(F)(F)F)ccc1Cl	0.2	2.5	54.1*	.	5.3
NC(=O)c1cc2ccc(O)cc2oc1=NCc1ccccc1	25.8*	-21.8	85.9*	.	-207.0
CCc1nc(N)c(C#N)c(-c2ccccc2OC)c1C	0.4	-10.7	1.3	-7.1	5.2
N#CCCn1c2ccccc2c2nc3ccccc3nc21	-0.3	38.3*	1.8	3.6	-9.1
SMILES	HTR1E agonist	5HT1E antag	HTR1A agonist	Htt clearance	5-HT1A blocker
C=CCOC(=O)c1sc(N2C(=O)c3oc4ccccc4c(=O)c3C2c2ccco2)nc1C (stereo unspecified)	0.9	-2.8	1.8	.	-29.4
COc1cccc(C(=O)Nc2ccc3nc(N4CCN(c5ncccn5)CC4)cc(C)c3c2)c1OC	1.1	29.9*	4.4	-41.4	24.2
OCCN1CCN(c2nc(-c3ccccc3)c3cc(Cl)ccc3n2)CC1	6.6	6.2	17.9	-35.6	-19.6
O=C(O)c1ccc(COc2c(F)c(F)c(F)c(F)c2F)o1	0.2	7.0	0.3	.	.
COc1cccc(OC)c1OCCCOc1c(OC)cccc1OC	0.3	3.4	0.8	-22.4	-0.6
COCCCn1c(C2CCCCC2)nc2oc3cc(OC)ccc3c(=O)c2c1=O	0.8	1.1	4.1	-64.2	-16.2
COc1ccc(OC)c2[nH]c(=O)c(CCNC(=O)CC(C)C)cc12	-0.6	-1.4	-3.5	61.3	-6.4
